Test results published in PubChem BioAssay (NCATS).
Results filed as inconclusive are left out. Activity calls are given as the source filed them. Unless noted, the call rests on the fitted dose curve; in most records, active means well fitted curve in the direction sought with a large enough effect; inconclusive means small, poorly fitted or top-dose-only effect, or another doubt; inactive means no such curve, though single readings can be large; an effect the other way counts as inactive or inconclusive.

Legend:
[1] = Primary qHTS for small molecule stabilizers of the endoplasmic reticulum resident proteome: Secreted ER Calcium Modulated Protein (SERCaMP) assay (AID 1508630); on activity change, negative = inhibition: on the % scale 0 is the no-effect control and ±100 the full control effect
How it was run: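 GLuc-SERCaMP-expressing SH-SY5Y cells, pretreated 16 h with compound, are challenged with thapsigargin to empty ER calcium stores; after 4 h, coelenterazine is added directly to the medium and luminescence is imaged.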

[2] = A High-Content qHTS Against Drug Library for the Identification of Small Molecules that Inhibit DYT1 Early Onset Primary Dystonia-Associated Cell Pathology (AID 1645839; calls by dose curve; on % pathology change, negative = correction: series mostly up to about 46 µM)
How it was run: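 Readout: %pathology, the punctate EGFP-TorsinA distribution from imaging, as the primary channel and cell count as the toxicity counterscreen. HEK293 Flp-In cells expressing delE TorsinA were induced with tetracycline and treated with compound for 48 h.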

[3] = target: Cytochrome P450 2D6 (Homo sapiens) (UniProt P10635); assay: Cytochrome P450 family 2 subfamily D member 6 (CYP2D6) small molecule antagonists: luciferase biochemical (cell-free) qHTS assay (AID 1645840; active means well fitted curve in the direction sought with a large enough effect in the repeat runs; an effect the other way counts as inactive or inconclusive; further: nearly all actives have a fitted effect of over 55% in size; on activity change, negative = inhibition: series mostly up to about 57 µM; on the % scale 0 is the no-effect control and ±100 the full control effect)
How it was run: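 P450-Glo luminescent screen: recombinant CYP2D6 enzyme–proluciferin substrate mix preincubated with compound 10 min at room temperature, then NADPH regeneration added for 1 h at room temperature. Detection reagent added for 20 min; luciferin light read as relative luminescence units.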

[4] = target: Cytochrome P450 2C9 (Homo sapiens) (UniProt P11712); assay: Cytochrome P450 family 2 subfamily C member 9 (CYP2C9) small molecule antagonists: luciferase biochemical (cell-free) qHTS assay (AID 1645842; active means well fitted curve in the direction sought with a large enough effect in the repeat runs; an effect the other way counts as inactive or inconclusive; further: nearly all actives have a fitted effect of over 55% in size; on activity change, negative = inhibition: series mostly up to about 57 µM; on the % scale 0 is the no-effect control and ±100 the full control effect)
How it was run: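 Luminescence, after 20 min with luciferin detection reagent, reflected CYP2C9 turnover during a 1 h NADPH-driven reaction at 37C. Enzyme-substrate mix contained 0.4% bovine serum albumin and was preincubated with compound 10 min at room temperature.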

[5] = Primary qHTS for inhibitors of nuclear receptor binding SET domain protein 2 (NSD2) in an isogenic RCH-ACV NSD2 p.E1099K mutant (9B) (AID 1645876); further: nearly all actives have a fitted effect of over 70% in size
[6] = Primary qHTS for inhibitors of nuclear receptor binding SET domain protein 2 (NSD2) in an RCH-ACV wild type WT cells (2C) (AID 1645877); further: nearly all actives have a fitted effect of over 70% in size; on activity change, negative = cell killing: on the % scale 0 is the no-effect control and ±100 the full control effect
Potency means the concentration at half of the fitted maximal effect.

Chain of Cytochrome P450 2C9 (Homo sapiens) (P11712 whole entry, looked up): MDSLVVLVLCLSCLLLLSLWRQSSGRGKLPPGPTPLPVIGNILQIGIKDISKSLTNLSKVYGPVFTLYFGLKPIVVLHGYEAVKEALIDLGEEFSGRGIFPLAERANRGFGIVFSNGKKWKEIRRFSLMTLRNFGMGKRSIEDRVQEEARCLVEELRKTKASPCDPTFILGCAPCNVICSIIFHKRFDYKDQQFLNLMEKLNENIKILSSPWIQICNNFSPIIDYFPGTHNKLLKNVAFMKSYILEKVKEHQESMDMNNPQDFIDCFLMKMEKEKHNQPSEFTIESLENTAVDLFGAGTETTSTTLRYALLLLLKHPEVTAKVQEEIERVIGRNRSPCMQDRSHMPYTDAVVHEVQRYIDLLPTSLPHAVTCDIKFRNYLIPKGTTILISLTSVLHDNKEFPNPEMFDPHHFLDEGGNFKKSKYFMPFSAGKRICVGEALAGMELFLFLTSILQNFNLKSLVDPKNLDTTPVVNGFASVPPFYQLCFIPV
Chain of Cytochrome P450 2D6 (Homo sapiens) (P10635 whole entry, looked up): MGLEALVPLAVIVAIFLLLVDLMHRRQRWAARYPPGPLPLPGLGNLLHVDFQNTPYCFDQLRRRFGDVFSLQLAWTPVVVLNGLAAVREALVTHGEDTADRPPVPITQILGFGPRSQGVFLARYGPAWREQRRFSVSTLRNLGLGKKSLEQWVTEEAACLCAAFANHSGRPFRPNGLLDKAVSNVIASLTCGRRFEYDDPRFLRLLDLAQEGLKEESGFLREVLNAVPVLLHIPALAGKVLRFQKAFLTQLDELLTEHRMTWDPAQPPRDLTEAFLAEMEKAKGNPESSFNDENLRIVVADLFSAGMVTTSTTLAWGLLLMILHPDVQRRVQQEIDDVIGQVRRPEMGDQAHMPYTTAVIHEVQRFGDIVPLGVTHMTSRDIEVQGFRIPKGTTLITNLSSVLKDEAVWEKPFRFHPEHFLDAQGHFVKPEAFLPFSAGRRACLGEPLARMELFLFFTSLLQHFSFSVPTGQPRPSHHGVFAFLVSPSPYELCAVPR

Cc1c[nH]c2ccccc12
inactive: Potency [1] | Potency [2] | Potency [3] | Potency [4] | Potency [5] | Potency [6]

OCc1ccccn1
inactive: Potency [1] | Potency [2] | Potency [3] | Potency [4] | Potency [5]

Cc1cccc(C)c1NC(=O)CN1CCCCCC1
active: Potency [3] 11 µM
inactive: Potency [1] | Potency [2] | Potency [4] | Potency [5] | Potency [6]

NS(=O)(=O)c1cc(C(=O)O)cc(N2CCCC2)c1Oc1ccccc1
inactive: Potency [1] | Potency [2] | Potency [3] | Potency [4] | Potency [5]

FC1(F)C(F)(F)C(F)(F)C2(F)C(F)(F)C(F)(F)C(F)(F)C(F)(F)C2(F)C1(F)F (stereo not drawn)
inactive: Potency [1] | Potency [2] | Potency [3] | Potency [4] | Potency [5] | Potency [6]

CCc1ccc(C(=O)C(C)CN2CCCCC2)cc1 (stereo not drawn)
active: Potency [3] 0.871 µM | Potency [6] 23.7 µM
inactive: Potency [1] | Potency [2] | Potency [4]

Clc1cccc(C(c2ccc3nc[nH]c3c2)n2ccnc2)c1 (stereo not drawn)
active: Potency [3] 15.5 µM | Potency [4] 7.76 µM
inactive: Potency [1] | Potency [2] | Potency [5] | Potency [6]

NC(N)=NN=C(/C=C/c1ccc([N+](=O)[O-])o1)/C=C/c1ccc([N+](=O)[O-])o1
inactive: Potency [1]
active: Potency [2] 1 µM | Potency [3] 2.75 µM | Potency [4] 15.5 µM | Potency [5] 0.668 µM | Potency [6] 0.531 µM

CC(C)CCCC(C)N (stereo not drawn)
inactive: Potency [1] | Potency [2] | Potency [3] | Potency [4] | Potency [5]

COc1ccc(CCN(C)CCCN2CCc3cc(OC)c(OC)cc3CC2=O)cc1OC
inactive: Potency [1] | Potency [2] | Potency [3] | Potency [4] | Potency [5] | Potency [6]

COc1ccc(CN(CCN(C)C)c2ncccn2)cc1
inactive: Potency [1] | Potency [2] | Potency [4] | Potency [5] | Potency [6]
active: Potency [3] 0.49 µM

CCCCCCCCCCCCCCCCO
inactive: Potency [1] | Potency [2] | Potency [3] | Potency [5] | Potency [6]

OC(C#CCN1CCCC1)(c1ccccc1)c1ccccc1
active: Potency [3] 12.3 µM | Potency [4] 8.71 µM
inactive: Potency [1] | Potency [2] | Potency [5] | Potency [6]

C#C[C@]1(O)CC[C@H]2[C@@H]3CCC4=CC(=O)CC[C@@H]4[C@H]3CC[C@@]21CC
inactive: Potency [1] | Potency [2] | Potency [3] | Potency [5]
active: Potency [4] 12.3 µM

O=C(CCCN1CC=C(n2c(=O)[nH]c3ccccc32)CC1)c1ccc(F)cc1
inactive: Potency [2] | Potency [4] | Potency [5] | Potency [6]
active: Potency [1] 25.1 µM | Potency [3] 0.246 µM

N=C(N)N1CCc2ccccc2C1
inactive: activity change, negative = inhibition [1] -7.52% [at 3.88 µM] | % pathology change, negative = correction [2] 0.596% [at 4.63 µM] | activity change, negative = inhibition [3] 3.13% [at 4.83 µM] | activity change, negative = inhibition [4] 12.1% [at 4.83 µM] | activity change, negative = viability loss [5] -4.68% [at 4.96 µM] | activity change, negative = cell killing [6] -10.2% [at 4.96 µM]

COc1ccc(/C=N/NC(=O)c2ccncc2)cc1OC
active: Potency [3] 21.9 µM | Potency [4] 12.3 µM
inactive: Potency [1] | Potency [2] | Potency [5] | Potency [6]

CC(C)Cn1cnc2c1c(=O)n(C)c(=O)n2C
inactive: Potency [1] | Potency [2] | Potency [3] | Potency [4] | Potency [5] | Potency [6]

CC(=O)NCCCCCC(=O)O
inactive: Potency [1] | Potency [2] | Potency [3] | Potency [4] | Potency [5] | Potency [6]

CCCCCCCC/C=C\CCCCCCCCN
active: Potency [3] 0.55 µM | Potency [4] 19.5 µM
inactive: Potency [1] | Potency [2] | Potency [5]

CC(=O)Nc1ccc(S(=O)(=O)Nc2ccc([N+](=O)[O-])cc2)cc1
inactive: Potency [1] | Potency [2] | Potency [3] | Potency [5]
active: Potency [4] 13.8 µM

CC(=O)OCC(=O)[C@H]1CC[C@H]2[C@@H]3CCC4=CC(=O)CC[C@]4(C)[C@H]3CC[C@]12C
active: Potency [4] 4.9 µM
inactive: Potency [1] | Potency [2] | Potency [3] | Potency [5]

O=S(=O)(O)c1ccc(O)cc1
inactive: Potency [1] | Potency [2] | Potency [3] | Potency [4] | Potency [5] | Potency [6]

CCCCC(CC)COC(=O)/C=C/c1ccc(OC)cc1 (stereo not drawn)
active: Potency [4] 9.77 µM
inactive: Potency [1] | Potency [2] | Potency [3] | Potency [5] | Potency [6]

CCN(CC)CCNC(=O)COc1ccc(OC)cc1
inactive: Potency [1] | Potency [2] | Potency [4] | Potency [5] | Potency [6]
active: Potency [3] 13.8 µM

CNCCc1ccccn1
inactive: Potency [1] | Potency [2] | Potency [3] | Potency [4] | Potency [5]

CN1CCN(c2cc3c(cc2F)c(=O)c(C(=O)O)cn3-c2ccc(F)cc2)CC1
active: Potency [5] 11.9 µM | Potency [6] 7.5 µM
inactive: Potency [1] | Potency [2] | Potency [3] | Potency [4]

CC(C)NCC(O)c1ccc2ccccc2c1 (stereo not drawn)
active: Potency [3] 3.47 µM
inactive: Potency [1] | Potency [2] | Potency [4] | Potency [5] | Potency [6]
